In PMC4336329 (PLoS ONE, 2015):
In all, about 310,000 compounds went through this assay and about 14,000 (4.5%) showed an effect of 50% or more. The effect is printed as a negative number. The list comes from a sample in which strong results are over-represented; it also holds similar structures and randomly drawn compounds.

The compounds below were run against human ether-à-go-go-related gene (hERG) potassium channel (human, UniProt Q12809) (assay: primary screen, population patch clamp on CHO cells stably expressing hERG; higher = less effect of the substance).
human ether-à-go-go-related gene (hERG) potassium channel, sequence (Q12809 whole entry, looked up): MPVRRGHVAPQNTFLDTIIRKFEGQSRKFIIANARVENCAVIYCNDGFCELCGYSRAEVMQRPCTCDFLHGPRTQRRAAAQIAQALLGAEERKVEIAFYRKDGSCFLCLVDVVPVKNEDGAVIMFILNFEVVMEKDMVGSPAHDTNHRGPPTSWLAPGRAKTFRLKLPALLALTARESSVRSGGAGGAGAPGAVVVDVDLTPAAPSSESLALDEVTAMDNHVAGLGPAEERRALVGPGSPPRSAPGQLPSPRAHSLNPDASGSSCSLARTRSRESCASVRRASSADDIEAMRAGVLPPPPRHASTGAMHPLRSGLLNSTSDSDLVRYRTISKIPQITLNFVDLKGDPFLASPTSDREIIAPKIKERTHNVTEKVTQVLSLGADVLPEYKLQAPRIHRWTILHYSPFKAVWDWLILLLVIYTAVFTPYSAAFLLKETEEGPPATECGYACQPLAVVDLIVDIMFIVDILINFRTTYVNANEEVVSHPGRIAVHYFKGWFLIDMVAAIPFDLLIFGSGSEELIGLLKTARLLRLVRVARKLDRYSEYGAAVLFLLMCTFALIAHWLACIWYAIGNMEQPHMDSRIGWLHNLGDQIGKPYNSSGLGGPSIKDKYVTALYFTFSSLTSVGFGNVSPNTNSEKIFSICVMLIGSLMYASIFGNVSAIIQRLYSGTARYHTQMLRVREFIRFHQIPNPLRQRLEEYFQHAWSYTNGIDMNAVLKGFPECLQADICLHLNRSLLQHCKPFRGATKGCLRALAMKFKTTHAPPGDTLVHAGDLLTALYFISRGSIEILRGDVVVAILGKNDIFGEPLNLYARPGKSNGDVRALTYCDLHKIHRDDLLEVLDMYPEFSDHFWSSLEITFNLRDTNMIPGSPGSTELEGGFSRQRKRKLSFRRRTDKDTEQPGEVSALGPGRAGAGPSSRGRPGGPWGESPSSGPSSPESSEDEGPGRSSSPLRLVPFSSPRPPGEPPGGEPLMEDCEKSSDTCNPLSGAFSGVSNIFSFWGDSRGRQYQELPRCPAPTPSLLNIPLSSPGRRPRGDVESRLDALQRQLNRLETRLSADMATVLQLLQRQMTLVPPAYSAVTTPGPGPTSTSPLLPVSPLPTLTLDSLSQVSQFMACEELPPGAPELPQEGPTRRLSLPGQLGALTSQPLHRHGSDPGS
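Note: peak tail current of the secondary pulse compared with the same well before compound.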

Row | SMILES | hERG current change (%, negative = inhibition) at 10uM [%]
1 | C=CCn1c(COc2ccccc2OC)nc2ccccc21 | -0.267
2 | CCCCCNC(=O)c1cccc(S(=O)(=O)N2CC3(C)CC2CC(C)(C)C3)c1 (stereo not drawn) | -1.24
3 | CCOCCCNc1ncnc2c1nc1n2CCCC1 | 17.2
4 | CCOC(=O)N1CCN(C(=O)/C(=C/c2ccc(OC)c(OC)c2)NC(=O)c2ccccc2)CC1 | -34.5
5 | CCCCCCN1CC(=O)N2Cc3[nH]c4ccccc4c3C[C@H]2C1=O | -9.11
6 | O=[N+]([O-])c1cc(S(=O)(=O)Nc2cccc(C(F)(F)F)c2)ccc1-n1nnc2ccccc21 | 0.81
7 | Nc1ccc(Oc2ccc([N+](=O)[O-])cc2[N+](=O)[O-])cc1 | -37.7
8 | NC(CSCc1ccccc1Cl)C(=O)O (stereo not drawn) | 0.173
9 | CC(=O)NS(=O)(=O)c1ccc(NC(=S)NC(=O)c2ccco2)cc1 | 2.54
10 | O=C(c1ccc(C(=O)N2CCCc3ccccc32)nc1)N1CCCc2ccccc21 | -9.08
11 | COc1ccc(Cc2noc(CN(C)CC3CCN(Cc4ccccc4)CC3)n2)cc1OC | -22.9
12 | COc1cc(/C=C2\SC(=S)N(CCC(=O)Nc3ccc(O)cc3)C2=O)cc(OC)c1OC | 11.9
13 | O=C(c1cccc(COc2cccc3ccccc23)c1)N1CCCC1 | -4.59
14 | O=C(COc1ccccc1)NCc1nnc2c3ccccc3c(-c3ccccc3)nn12 | -64.6
15 | COCCCN(C(=S)Nc1cc(Cl)cc(Cl)c1)C(C)c1ccncc1 (stereo not drawn) | -70.6
16 | COC(=O)C(Cc1ccccc1)NC(=O)CCc1c[nH]c2ccccc12 (stereo not drawn) | -8.09
17 | CCOc1ccccc1C(=O)OCC(=O)Nc1ccc(OC(F)F)cc1 | -54
18 | Cc1cccc(Cn2c(Cc3ccccc3)nc3ccccc32)c1 | -24.6
19 | CCOC(=O)N1CCC(N2C(=O)c3ccccc3C2Nc2ccccc2)CC1 (stereo not drawn) | -9.74
20 | Cc1ccc2sc(N(CCCN(C)C)C(=O)c3ccc(S(=O)(=O)N4CCCCCC4)cc3)nc2c1C.Cl | -23.4
21 | CCN(CC)S(=O)(=O)c1cccc(C(=O)Nc2cccnc2)c1 | -17.7
22 | COc1ccc(CNC(=O)c2ccc(N3CCOCC3)c([N+](=O)[O-])c2)cc1 | -52.1
23 | CCOC(=O)Cn1c(=O)n(Cc2ccco2)c(=O)c2ccc(C(=O)NC3CCCC3)cc21 | -18.9
24 | Cc1ccc2c(c1)cc(CN(Cc1cccnc1)C(=O)NCc1ccccc1)c1nnnn12 | -75.2
25 | O=C(O)C(=O)O.O=C(c1ccccc1)c1ccc(OCC(O)CNCc2cccc(Cl)c2)cc1 (stereo not drawn) | -60.3
26 | O=C1NC(Cc2c[nH]c3ccccc23)C(=O)N1CCOc1ccccc1 (stereo not drawn) | -22.7
27 | CC(C)C1CC(c2csc(N)n2)CCO1 (stereo not drawn) | 18.8

Row | SMILES | hERG current change (%, negative = inhibition) at 10uM [%]
28 | COc1ccc(COc2ccsc2C(=O)Nc2ccc(Cl)cc2)cc1 | 7.17
29 | CNC(=O)/C(C#N)=C/c1ccc(-c2ccccc2[N+](=O)[O-])o1 | 8.72
30 | Oc1cccc2ccc(Nc3ccccn3)nc12 | -53.6
31 | Cc1ccc(NC(=O)CC2S/C(=N/N=C3/NC(=O)CS3)NC2=O)cc1 (stereo not drawn) | 19.5
32 | COc1ccc(C(CNC(=O)c2oc3ccccc3c2C)N2CCCC2)cc1 (stereo not drawn) | -43.8
33 | Cc1c(NC(=O)CSCc2ccccc2)cccc1C(=O)O | 18
34 | O=C(NCc1ccco1)c1ccccc1 | 8.8
35 | CN1CCc2c1nc1ccccc1c2N.O=C(O)c1cc([N+](=O)[O-])ccc1Cl | -9.41
36 | O=S(=O)(/N=C(/Nc1cccc2ccccc12)c1ccc(F)cc1)c1ccccc1 | -42.8
37 | COc1cc(CNCc2ccccn2)ccc1OCc1c(Cl)cccc1Cl.Cl | -51.5
38 | COc1ccc(OCC(O)Cn2ccnc2C)cc1 (stereo not drawn) | 5.09
39 | N=c1c(C(=O)NCc2ccc(F)cc2)cc2c(=O)n3ccccc3nc2n1Cc1ccco1 | -77.8
40 | Cc1cccc(-c2nn(-c3ccccc3)cc2C(=O)N2CCN(C3CCS(=O)(=O)C3)CC2)c1 (stereo not drawn) | -36.6
41 | CCC1CCc2sc(C(=O)NCC3CCCO3)cc2C1 (stereo not drawn) | -12.1
42 | Cc1ccc2cc3cc(C(=O)NCc4ccco4)oc3nc2c1 | -1.21
43 | CCN1CCN(C(=O)N(c2ccccc2)c2ccccc2)CC1 | 11.9
44 | CCOC(=O)c1ccccc1NC(=O)c1c(O)[nH]c(=S)[nH]c1=O | 15.6
45 | COc1ccccc1C1CC(c2cccc(NS(C)(=O)=O)c2)=NN1S(=O)(=O)c1ccccc1 (stereo not drawn) | 3.08
46 | Cn1c(COc2ccccc2O)[n+](C)c2ccccc21.[Br-] | 15.8
47 | O=C(COC(=O)c1ccccc1Oc1ccccc1)NCc1ccco1 | -19.1
48 | O=C1CC(c2ccccc2)CC(O)=C1C=NCCc1ccccc1 (stereo not drawn) | 6.57
49 | O=C(CCCCCNC(=S)Nc1ccc(Cl)cc1)C[N+](=O)[O-] | 12.9
50 | O=c1c(NCCc2ccc(Cl)cc2)c(-c2ccccc2)c1=O | 5.81
51 | C[C@H]1CN=C(Nc2ccccc2)N1CCc1ccc(F)cc1 | -46.3
52 | O=C1CC2(CCCCCC2)Oc2ccccc21 | -6.74
53 | Cc1nc2ccccn2c1C(=O)N/N=C/c1ccc([N+](=O)[O-])cc1 | 2.88
54 | CC(C)C(=O)Nc1c(-c2ccc(Cl)cc2)c(=O)c2ccccc2n1C | 20.9
